# Screening data deposited in PubChem by National Center for Advancing Translational Sciences (NCATS).
# A selection: hits, their analogues and other compounds. The true share with any hit is near 1.1%.
# PI4K2A inh: qHTS for small molecular inhibitors of PI4K2A. Phosphatidylinositol 4-kinase type 2-alpha (Homo sapiens), Q9BTU6. purified PI4K2A, ADP-Glo luminescence, 1 h; active compounds read low. activity change, negative = inhibition, % at 76.9 µM. actives 0.13% (n = 420,000). AID 1346378, 2018; in the data active = activity change below about -50%; inconclusive = mostly about -30% to -49%
# Target sequence (Q9BTU6 whole entry, looked up): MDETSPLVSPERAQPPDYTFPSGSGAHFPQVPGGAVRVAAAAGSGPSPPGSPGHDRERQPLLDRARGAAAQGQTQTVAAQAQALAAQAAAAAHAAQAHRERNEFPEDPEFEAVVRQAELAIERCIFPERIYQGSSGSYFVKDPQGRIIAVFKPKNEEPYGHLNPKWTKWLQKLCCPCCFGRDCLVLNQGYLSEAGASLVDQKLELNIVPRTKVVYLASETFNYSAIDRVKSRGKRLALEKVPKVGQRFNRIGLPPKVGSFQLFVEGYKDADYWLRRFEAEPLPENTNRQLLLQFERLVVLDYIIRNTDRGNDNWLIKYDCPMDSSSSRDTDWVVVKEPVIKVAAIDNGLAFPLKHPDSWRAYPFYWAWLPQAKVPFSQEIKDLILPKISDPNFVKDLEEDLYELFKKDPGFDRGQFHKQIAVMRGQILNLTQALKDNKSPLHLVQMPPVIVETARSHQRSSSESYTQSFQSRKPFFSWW
#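 Compounds are screened against recombinant PI4K2A using PI as substrate and ATP, the latter dispensed at 300 microM. Reactions run one hour at ambient temperature before ADP-Glo detection; full inhibition defined by wells lacking enzyme.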
# TrxR1 substrate: qHTS Assay for Substrates of Mammalian Selenoprotein Thioredoxin Reductase 1 (TrxR1): qHTS | purified TrxR1 substrate turnover, NADPH consumption readout | Potency, µM (doses to about 114 µM) | actives 0.01% (n = 390,000) | Thioredoxin reductase 1, cytoplasmic (Rattus norvegicus), O89049; also: nearly all actives have a fitted effect of over 50% in size
#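 Rat TrxR1, dispensed at 90 nM, was prereduced with 400 uM NADPH (final) for 5 min at ~22 deg C, then incubated with compound 15 min before 400 uM selenite. A first-read NADPH fluorescence drop versus no-compound background flagged substrates.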
# Integrin act MD: qHTS for Activators of Integrin-Mediated Alleviation for Muscular Dystrophy; alpha7betagal myoblasts, beta-gal FDG fluorescence, 48 h; Potency, µM (doses to about 38.3 µM), most hits filed as activators; actives 0.064% (n = 350,000); AID 624291, 2012; also: nearly all actives have a fitted effect of over 60% in size
#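 Alpha7betagal+/- myoblasts (passage 13) were plated 16-24 hr, then exposed to compounds (1:260 dilution of DMSO stock) for 48 hours at 37C. After MPER lysis, β-galactosidase reporter activity was read as FDG fluorescence (ex 480/em 540) after 30 minutes.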
# LDHA inh: qHTS assay for inhibitors of human lactate dehydrogenase; L-lactate dehydrogenase A chain (Homo sapiens), P00338; purified LDHA, NADH/diaphorase-resazurin fluorescence; active compounds read low; activity change, % (values are at about 110 or 230 µM); actives 0.15% (n = 480,000); in the data active = activity change below about -30%; inconclusive = mostly about -25% to -30%
#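 Enzyme activity of human lactate dehydrogenase 5 (2 nM; 0.06 mM NADH, 0.2 mM pyruvate, 5 min, RT) is measured via a resazurin/diaphorase fluorescence readout of residual NADH.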
# rTrxR1 inhibitor: qHTS Assay for Inhibitors of Mammalian Selenoprotein Thioredoxin Reductase 1 (TrxR1): qHTS; recombinant rTrxR1, NADPH fluorescence consumption, selenite substrate; Thioredoxin reductase 1, cytoplasmic (Rattus norvegicus), O89049; actives 1% (n = 390,000); Potency, µM (doses to about 114 µM), actives largely listed as inhibitors; also: nearly all actives have a fitted effect of over 65% in size
#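 Rat TrxR1 (90 nM in the dispensed reagent) was pre-reduced with 400 uM NADPH for 5 min at room temperature, then incubated with compound for 15 min. After 400 uM selenite was added, NADPH fluorescence (Ex 340/Em 450 nm) was followed for 8 min.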
# GALK inh: qHTS Assay for Inhibitors of Human Galactokinase (GALK). P51570. Purified GALK, Kinase-Glo residual ATP luminescence. Potency, µM (top dose mostly 57.5 µM), usual class: inhibitors. actives 0.007% (n = 270,000). AID 1868, 2009
#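 Galactose (100 uM) and ATP (35 uM) were turned over by 5 nM GALK for 1 h at RT. Kinase-Glo Plus then converted the remaining ATP into a luminescent signal.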
# Hits are given with their value; - = inactive; ? = inconclusive; . = not tested or not shown; [ ] = another dose, or the depositor's remark. Unless noted, calls follow the shape of the dose curve; as a rule, active = well fitted curve in the direction sought with a large enough effect; inconclusive = small, poorly fitted or top-dose-only effect, or another doubt; inactive = no such curve, though single readings can be large; an effect the other way counts as inactive or inconclusive.
SMILES,PI4K2A inh,TrxR1 substrate,Integrin act MD,LDHA inh,rTrxR1 inhibitor,GALK inh
CSc1ccccc1NC(=O)CN(C)CC(=O)Nc1c(F)cccc1F,-,-,-,-55,-,-
O=C(O)c1cc(Nc2cc(Cl)c3nonc3c2[N+](=O)[O-])ccc1O,-59.0,-,?,-,1.78µM,-
O=C(NN1CCOCC1)c1ccn(COc2ccc(Br)cc2)n1,.,.,.,-33,.,.
N#Cc1c(NC(=O)c2ccnn2C(F)F)sc2c1CCC2,.,.,.,-,.,.
C/C=C/C=C\C(=O)Nc1cccc(C2=NOC3(C2)C[C@H](C(N)=O)N(C(=O)/C=C/C)C3)c1 (stereo partly specified),-,-,-,-,14µM,-
Cc1cc(C)c(S(=O)(=O)/N=C2\C=CC(=O)C(Cl)=C2)c(C)c1,-,-,-,-,18µM,-
COc1ccc(-c2cc3nc(C)cc(N)n3n2)cc1,-88,-,-,-,-,-
Fc1ccccc1CN1CCN(c2ncccn2)CC1,-,-,-,-,-,-
CCOc1cc(C(=O)NC(CC(=O)OC)c2cccs2)ccc1OC (stereo unspecified),.,.,.,-,.,.
CN(CC(=O)NC(=O)Nc1ccccc1F)Cc1cccc(C#N)c1,.,.,.,-,.,.
NC(=O)c1nsc(C(=O)N(c2ccccc2)C(C(=O)NCc2ccc(F)cc2)c2ccc(O)cc2)c1N (stereo unspecified),-,-,2.2µM,-,-,-
Cc1ccccc1C(=O)Oc1cc(N)n(S(C)(=O)=O)n1,-,-,-,-,-,-
CN1CCN(Cc2c(O)ccc3cc(Br)ccc23)CC1,-,-,-,-,35.5µM,-
COc1ccc(NC(=O)c2cccc(N3C(=O)c4ccc(C(=O)Nc5ccc(OC)c(O)c5)cc4C3=O)c2)cc1O,-,-,4.47µM,-,-,-
O=c1[nH]c2c(s1)C(c1ccco1)C1C3CCC(C3)C1S2 (stereo unspecified),-,-,-,-,44.7µM,-
CC(C)(C)c1ccc(Cn2nc(C(=O)O)c3ccccc3c2=O)cc1,.,.,.,-,.,.
CN1CCc2nc(SCC(=O)Nc3ccc(OC(F)(F)F)cc3)c(C#N)c(-c3cccs3)c2C1,-,-,?,-,10µM,-
COC(=O)c1ccc(/C=C/c2c(-c3ccc(OC)cc3)oc3ccccc23)cc1,-,-,-,-,-,.
Cc1cc(F)ccc1S(=O)(=O)N(C(=O)c1ccncc1)c1ccc(OC(=O)c2ccncc2)cc1,-,-,-,-,-,-
Cc1ccc(Cn2c(SCCC(C)C)nc3c2c(=O)[nH]c(=O)n3C)cc1,.,.,.,-,.,.
O=C(NCc1ccc(Cl)cc1)OCc1ccccc1,.,.,.,-,.,.
CCCCCn1c(COc2ccc(C(C)(C)C)cc2)n[nH]c1=S,.,.,.,-,.,.
Cc1cccc(NC(=O)c2nc(S(C)(=O)=O)ncc2Cl)c1,-,-,.,-,7.1µM,.
O=C(Nc1ccc2oc(-c3cccnc3)nc2c1)c1cccc(I)c1,.,.,.,-,.,.
Cc1ccc(C)c2c(/C=C/c3ccc(N(C)C)cc3)ccnc12,.,-,.,-,-,.
SMILES,PI4K2A inh,TrxR1 substrate,Integrin act MD,LDHA inh,rTrxR1 inhibitor,GALK inh
CC(C)OC(=O)C(CC(=O)O)N1CCCC1 (stereo unspecified),.,.,.,-,.,.
CC(=O)Nc1ccc(NC(=O)Cn2c(C)cc3ccccc32)cc1,.,.,.,-,.,.
Cc1ccnc2cc(Cl)cc(Cl)c12,.,-,.,.,-,.
CC(=O)SC(C[N+](=O)[O-])c1cn(C(C)=O)c2ccccc12 (stereo unspecified),-,-,-,-,18µM,-
O=C(CN1CCN(CC(=O)Nc2ccccc2C(=O)c2ccccc2)CC1)Nc1ccc(F)cc1,.,.,.,-32,.,.
CCOc1ccc(OCc2cccc(C(=O)O)c2)cc1,-58.1,-,-,-,-,-
CC(=O)c1ccc(NC(=O)c2cccc(N3C(=O)c4ccccc4C3=O)c2)cc1,-,-,-,-,-,-
CCc1ccc(-c2cc(C(=O)N/N=C/c3ccccn3)[nH]n2)cc1,-,-,-,-,-,-
COc1cc(/C=C2\N=C(C)OC2=O)cc(OC)c1OC,-,-,-,-,45µM,-
Cc1ccc(N2C(=O)[C@@H]3[C@H](C2=O)C2CCCN2[C@@H]3C(=O)c2ccccc2)cc1 (stereo partly specified),-,-,-,-,-,-
O=C(CSc1nnc(CNc2cccc(C(F)(F)F)c2)n1Cc1ccco1)NCc1ccco1,-,-,-,-,16µM,-
COc1cccc(C(=O)Nc2ccc3oc(-c4cccc(Cl)c4)nc3c2)c1,.,.,.,-,.,.
Cc1c(C(=O)Oc2cc(N)n(S(C)(=O)=O)n2)cccc1[N+](=O)[O-],-,-,-,-,25.1µM,-
Nc1ccc(N2CCOCC2)c2nonc12,-60,-,-,-,-,-
COc1cc(/C=N/NC(=O)c2cc(-c3ccco3)nc3ccccc23)cc(OC)c1O,-,-,-,-,13µM,.
Cc1oc(-c2cccs2)nc1CS(=O)CC(=O)NCCCOC(C)C (stereo unspecified),-,-,-,-,12.6µM,-
CC(NC(=O)OC(C)(C)C)C(=O)Oc1ccc2ccc(=O)oc2c1 (stereo unspecified),-,-,-,-,?,-
COc1ccc(/C=C2\C(=O)ON=C2c2ccccc2)cc1OC,-,-,?,-50,32µM,-
N#Cc1ccc(NC(=O)NCCNc2ccccn2)cc1,.,.,.,-,.,.
Cc1ccc(CNC(=O)CSc2c3c(nc4cc(Cl)ccc24)CCCC3)o1,-,-,-,-,14µM,-
NC(=O)CCNc1ccccc1Cl,.,.,.,-,.,.
CCCc1cc(NC(=O)CCl)n(-c2ccccc2)n1,-,-,-,-,50µM,-
COc1ccc(C(C[N+](=O)[O-])c2c(-c3ccccc3)cc3ccccn23)cc1 (stereo unspecified),-,-,-,-,?,-
COC(=O)Cc1c(C)c2cc3c(c(C)c2oc1=O)OCN(CCc1ccc(OC)cc1)C3,-,-,.,-,79.4µM,.
COc1ccc(C(=O)O/N=C(\N)c2ccccn2)cc1,-89.7,-,-,-,-,?
O=C(NC1(c2ccccc2)CCC1)c1cc2ccccc2oc1=O,.,.,.,-,.,.
O=C(OCc1ccc([N+](=O)[O-])cc1Cl)c1cnccn1,-,-,-,-,22µM,-
O=C(c1ccc(Br)cc1)N1CCC(CN2CCOCC2)CC1,.,.,.,-,.,.
CCNc1oc(/C=C/c2ccc(OC)c(OC)c2)nc1C#N,.,.,.,-,.,.
